Bioassay records as filed in PubChem BioAssay.
Hits are enriched below; roughly 22% of the tested compounds scored in any of these assays.
CYP2C19 act – activators of human cytochrome P450 2C19 | 96,000 tested, under 10 active | AID 1025 | activation factor at 5 µM | P33261 | recombinant CYP2C19, luciferin-H EGE luminescence; hits give high values; 0 = fully inhibited enzyme, 1 = untreated enzyme;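 active = activation factor of at least 2 at 5 µM in the primary screen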
Target sequence (P33261 whole entry, looked up): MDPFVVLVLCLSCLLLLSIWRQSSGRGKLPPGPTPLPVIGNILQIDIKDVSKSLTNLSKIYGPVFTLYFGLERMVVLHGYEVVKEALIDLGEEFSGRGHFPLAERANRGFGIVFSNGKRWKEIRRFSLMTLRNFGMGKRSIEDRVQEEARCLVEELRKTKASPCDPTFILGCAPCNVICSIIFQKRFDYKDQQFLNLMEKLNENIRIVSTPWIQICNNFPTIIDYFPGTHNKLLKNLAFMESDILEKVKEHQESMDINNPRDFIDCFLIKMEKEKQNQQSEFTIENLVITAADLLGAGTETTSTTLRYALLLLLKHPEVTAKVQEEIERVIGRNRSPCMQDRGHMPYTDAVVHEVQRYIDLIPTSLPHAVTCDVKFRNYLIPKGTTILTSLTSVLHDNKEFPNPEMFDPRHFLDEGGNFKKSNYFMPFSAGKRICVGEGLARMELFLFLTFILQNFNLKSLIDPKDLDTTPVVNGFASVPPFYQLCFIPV
Measles CPE – protection of cells from measles virus. 1.5% of 140,000 active. AID 841. protection (pct of control), % at 4 µM. Measles virus-infected cells, CPE protection, absorbance; in the data active = protection mostly above about 24%, no sharp cut-off; inactive = mostly below about 26%
CYP2C19 inh – blocks human cytochrome P450 2C19. P33261. CYP2C19 Supersomes, luciferin-H EGE luminescence, 30 min. inhibition, % at 5 µM. 21% of 96,000 active. AID 778;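 active = CYP2C19 inhibition above a set limit at 5 µM in the primary screen, cut at about 50% in these data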
CYP2C9 inh – blocks human cytochrome P450 2C9 | 20% of 96,000 active | CYP2C9 Supersomes, luciferin-H conversion, luminescence | inhibition, % at 5 µM | P11712;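 active = blocking of liver enzyme CYP2C9 beyond about 50% at 5 µM, limit read from the data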
CYP2C9 act – CYP2C9 (human) activation; 1.4% of 96,000 active; activation factor at 5 µM; recombinant CYP2C9, luciferin-H conversion, luminescence; hits give high values; factor 1 = untreated enzyme, 0 = blocked; AID 1024; P11712;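 active = activation factor of 2 or more for CYP2C9 at a 5 µM dose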
Numbers stand for hits; i = inactive; nt = no result given.

SMILES | CYP2C19 act | Measles CPE | CYP2C19 inh | CYP2C9 inh | CYP2C9 act
Cc1c(-c2ccccc2)oc2c(C(=O)N3CCN(c4ccc([N+](=O)[O-])cc4)CC3)cccc2c1=O | nt | i | nt | nt | nt
CC(=O)Nc1ccc(C(=O)CSc2nnnn2C(C)C)cc1 | i | i | i | i | i
O=S(=O)(N1CCCCC1)n1c(Cc2ccccc2)nc2ccccc21 | i | i | 85 | 68 | i
CCOC(=O)CCCNS(=O)(=O)c1c(C)ccc2nsnc12 | nt | i | nt | nt | nt
CCCCn1nnnc1NCc1ccc(N2CCCC2)cc1 | i | i | i | 71.3 | i
COc1ccc(OCCSc2ncn[nH]2)cc1 | i | i | i | i | i
C=CCN(CC=C)C(=O)Nc1cc(Cl)ccc1OC | i | i | 85 | i | 2.7
CCSc1sccc1C1C(C#N)=C(N)N(c2cccnc2)C2=C1C(=O)CC(C)(C)C2 (centres undefined) | i | i | 74 | 60 | i
COc1ccccc1N1C(=O)C2C(c3ccccc3F)NN(C(=O)c3ccc(C)cc3)C2C1=O (centres undefined) | nt | 51 | nt | nt | nt
CCCCOC(=O)C1Cc2ccccc2C(=O)O1 (centres undefined) | i | i | 85 | i | i
O=C(c1ccc2c(c1)OCO2)N1CCCN(C(=O)c2ccc3c(c2)OCO3)CC1 | i | i | i | 74.2 | i
N#C/C(=C\c1cn(-c2ccccc2)nc1-c1ccccc1)S(=O)(=O)c1ccccc1 | nt | i | nt | nt | nt
Cc1nc(CSc2nnc3scc(-c4ccc(Cl)cc4)n23)cs1 | i | i | 60.5 | i | i
Cc1ccc(S(=O)(=O)N2CCN(c3nc4ccccc4nc3-n3nc(C)cc3C)CC2)cc1 | i | i | i | i | i
O=C(c1ccccc1F)N1CCN(CC2CC3C=CC2C3)CC1 (centres undefined) | i | i | 69 | i | i
CSCCC(NS(=O)(=O)c1ccc(Cl)cc1)C(=O)OCC(=O)NC12CC3CC(CC(C3)C1)C2 (centres undefined) | i | i | i | 61 | i
Cc1ccccc1C(=O)NNC(=O)CSc1nnc(-c2ccncc2)n1-c1ccccc1 | nt | i | nt | nt | nt
CCOC(=O)c1nn(-c2ccc(Cl)cc2)c2nc(Nc3ccccc3)cc(=O)n12 | i | i | i | i | i
Cc1nnc2sc(SCC(=O)Nc3nccs3)nn2c1=O | nt | i | nt | nt | nt
COc1cccc(C2CC(=O)N3CN(c4ccccc4F)CSC3=C2C#N)c1 (centres undefined) | i | i | 68 | 84 | i
Oc1ccccc1C1=Nc2ncnn2C(c2ccc(F)cc2)C1 (centres undefined) | i | i | 57 | i | i
O=C(Nc1nc(-c2ccccc2)cs1)C1COc2ccccc2O1 (centres undefined) | i | i | i | i | i
CC(NC(=O)c1ccccc1)c1nc2ccccc2n1Cc1ccccc1F (centres undefined) | i | i | i | 60 | i
Cc1ccc(S(=O)(=O)/C(C#N)=C/c2c[nH]c3ccccc23)cc1 | i | i | i | i | 2.1
N/C(CC(=O)Nc1ccc(F)cc1)=N\O | nt | i | nt | nt | nt
SMILES | CYP2C19 act | Measles CPE | CYP2C19 inh | CYP2C9 inh | CYP2C9 act
O=C(CSc1nccc(=O)[nH]1)N1CCc2ccccc2C1 | i | i | i | i | i
CN(CCOC(=O)c1ccc2c(c1)OCCO2)C(C)(C)C | nt | 87.7 | nt | nt | nt
Cc1ccc(C(=O)NCc2ccccc2)cc1Br | nt | i | nt | nt | nt
CCOC(=O)N1CCC2(CC1)C(C#N)=C(N)OC1=C2C(=O)CC(C)C1 (centres undefined) | i | i | i | 68 | i
CS(=O)(=O)N(CC(=O)N1CCN(c2ccccc2F)CC1)c1cccc(C(F)(F)F)c1 | i | i | i | i | i
COc1ccc2nc(NC(=O)C3CCN(S(=O)(=O)c4cccc5nsnc45)CC3)sc2c1 | i | i | i | i | i
Cc1ccc(CNS(=O)(=O)NCc2ccccc2)cc1 | i | i | 77 | i | i
CCN(CC)CCNC(=O)C1c2cc(OC)c(OC)cc2C(=O)N2CCc3ccccc3C12 (centres undefined) | i | i | i | 76 | i
CC1CCc2sc3ncnc(N4CCOCC4)c3c2C1 (centres undefined) | i | i | 96 | 61 | i
COc1ccccc1CNc1nc2nc3c(c(=O)n2[nH]1)CCC3 | i | i | i | 75.5 | i
CCOc1ccccc1C1CC(c2ccc(Br)cc2)Nc2nc(N)nn21 (centres undefined) | i | i | 64 | i | i
CCCCN(C(=O)NC(=O)Nc1ccccc1OCC)S(C)(=O)=O | i | i | 53.9 | 78.6 | i
COCCn1nnnc1C(c1cccc(C#N)c1)N1CCCCCC1 (centres undefined) | i | i | 68 | i | i
Cc1c(Cl)cnc(NC(=O)COC(=O)C(NC(=O)c2ccco2)C(C)C)c1Cl (centres undefined) | i | i | 77 | i | i
CC(C)[C@H](NC(=O)NCc1ccc(Cl)cc1)C(=O)O | i | i | i | i | i
CCCCC(=O)c1ccc(O)cc1O | nt | i | nt | nt | nt
CCOC(=O)c1cnc(SCC(=O)NCc2cccs2)nc1N | i | i | 80 | 93 | i
N#C/C(=C\c1cccs1)Sc1nc2ccccc2s1 | i | i | 96 | i | i
CC(C)NC(=O)NC(=O)COC(=O)C1CCCN1C(=O)c1cccs1 (centres undefined) | i | i | i | i | i
CCc1cc2cc3c(cc2nc1SCC(=O)Nc1nnc(C)s1)OCCO3 | i | i | i | 59.4 | i
CCCn1c(C2CC(=O)N(c3cc(OC)ccc3OC)C2)nc2ccccc21 (centres undefined) | i | i | i | i | i
COc1ccc(S(=O)(=O)N2CCC(C(=O)NC3CC3)CC2)cc1Cl | i | i | 77.8 | i | i
Cc1cc(NC(=O)CCC(=O)N(c2ccccc2)C(C(=O)NC2CCCC2)c2ccccc2)no1 (centres undefined) | nt | i | nt | nt | nt
O=C(Nc1cccnc1)c1ccc(F)cc1 | nt | i | nt | nt | nt
COc1ccccc1-c1ccc(Nc2cccc(C(C)=O)c2)nn1 | i | i | 80 | i | i
Cc1cc(-n2c(C)cc(C(=O)CN3C(=O)NC4(CCCCCC4)C3=O)c2C)no1 | i | i | i | i | i
Cc1ccc(S(=O)(=O)NC2CCCC2)cc1C | i | i | i | i | i
O=c1c2c3c(sc2nc2n1CCCC2)CCC3 | i | 35.9 | i | i | i
CCN(CC)S(=O)(=O)c1ccc2c3c(cccc13)C(=O)N2 | i | i | 89 | i | i
N=C1CCCN1CC(=O)c1ccc(Br)cc1 | nt | i | nt | nt | nt
